Bioassay records: PubChem, several laboratories
CYP2C9 activ = human CYP2C9 activators, primary screen, biochemical, luminescence | activation factor at 5 µM | 1.4% of 96,000 active | Cytochrome P450 2C9 (Homo sapiens), P11712 | recombinant CYP2C9, luciferin-H conversion; hits give high values; factor 1 = untreated enzyme, 0 = blocked;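 active = activation factor of 2 or more for CYP2C9 at a 5 µM dose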;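 also: 0 = sulfaphenazole-blocked wells and 1 = vehicle-only wells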
sEH act = soluble epoxide hydrolase activators, primary screen, biochemical, human sEH. 0.04% of 91,000 active. Bifunctional epoxide hydrolase 2 (Homo sapiens), P34913. activation, % at 2 µM. purified human sEH enzymatic activity, activator screen; in the data active = activation above about 37%
Target sequence (P34913 whole entry, looked up): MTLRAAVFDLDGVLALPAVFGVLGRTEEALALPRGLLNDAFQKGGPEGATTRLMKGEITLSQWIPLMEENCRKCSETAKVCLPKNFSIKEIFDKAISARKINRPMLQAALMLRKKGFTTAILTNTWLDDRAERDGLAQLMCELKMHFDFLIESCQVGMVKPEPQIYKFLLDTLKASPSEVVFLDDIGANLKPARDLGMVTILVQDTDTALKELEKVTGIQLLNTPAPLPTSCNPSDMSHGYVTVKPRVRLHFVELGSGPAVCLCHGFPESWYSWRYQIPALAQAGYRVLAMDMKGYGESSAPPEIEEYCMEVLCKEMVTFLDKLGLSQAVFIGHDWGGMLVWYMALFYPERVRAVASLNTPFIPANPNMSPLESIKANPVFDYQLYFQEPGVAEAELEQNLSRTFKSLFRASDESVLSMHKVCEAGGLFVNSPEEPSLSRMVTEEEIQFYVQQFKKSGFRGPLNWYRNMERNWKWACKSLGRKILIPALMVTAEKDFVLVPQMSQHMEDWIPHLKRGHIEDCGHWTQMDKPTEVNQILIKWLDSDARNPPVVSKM
CYP2C19 inhib = blockers of cytochrome P450 2C19 activity – biochemical, luminescence, ADME assay, primary screen | CYP2C19 Supersomes, luciferin-H EGE luminescence, 30 min | inhibition, % at 5 µM | 21% of 96,000 active | AID 778, 2007;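 active = CYP2C19 inhibition above a set limit at 5 µM in the primary screen, cut at about 50% in these data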;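 also: plate controls were negative control wells for no effect and 2.5 mM tranylcypromine positive control for full effect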
sEH inh = soluble epoxide hydrolase inhibitors, primary screen, biochemical, human sEH; Bifunctional epoxide hydrolase 2 (Homo sapiens), P34913; recombinant human sEH enzymatic activity assay; inhibition, % at 2 µM; 0.34% of 91,000 active; AID 707, 2007; in the data active = inhibition above about 80%
CYP2C9 inh = blockers of cytochrome P450 2C9 activity – biochemical, luminescence, ADME assay, primary screen | inhibition, % at 5 µM | CYP2C9 Supersomes, luciferin-H conversion | 20% of 96,000 active;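 active = blocking of liver enzyme CYP2C9 beyond about 50% at 5 µM, limit read from the data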
CYP2C19 activ = human CYP2C19 activators, primary screen, biochemical, luminescence; recombinant CYP2C19, luciferin-H EGE luminescence; hits give high values; 0 = fully inhibited enzyme, 1 = untreated enzyme; Cytochrome P450 2C19 (Homo sapiens), P33261; 96,000 tested, under 10 active; activation factor at 5 µM;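 active = activation factor of at least 2 at 5 µM in the primary screen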;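 also: 0 = wells with 2.5 mM tranylcypromine and 1 = vehicle-only wells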
* marks the source's active call; other numbers are inactive results; nt = no result shown. In the library only some 27% were active in any assay of this set; here they are far more common.

SMILES	CYP2C9 activ	sEH act	CYP2C19 inhib	sEH inh	CYP2C9 inh	CYP2C19 activ
O=C(CSc1nc(-c2cccs2)cc(C(F)(F)F)n1)NCc1ccccc1	0.1	-9	60*	9	91*	0.4
Cc1ccccc1-c1cc(C(=O)Nc2sc(C)c(C)c2C(N)=O)c2ccccc2n1	0	-2	69*	4	98*	0.3
CC1=C(C(=O)NC(C)C)C2(CCC(C)CC2)OC1=O (stereo not drawn)	nt	6	nt	-6	nt	nt
O=C(CSC1CC(=O)N(CC(c2ccccc2)c2ccccc2)C1=O)Nc1ccc(Cl)cc1 (stereo not drawn)	0.1	-17	53*	17	85*	0.5
COCCNC(=O)c1ccccc1NC(=O)c1ccc(OC)c(OC)c1	0.7	nt	3	nt	33	1
Cc1cc(C)c2oc(=O)cc(CN3CCN(Cc4ccc5c(c4)OCO5)CC3)c2c1	0.9	10	31	-8	9	0.7
COc1ccc(NC2CS(=O)(=O)CC2NCc2ccco2)cc1 (stereo not drawn)	1	nt	89*	nt	0	0.1
Cn1c(SCC(=O)NC(C)(C)C)nnc1-c1cccc(NC(=O)c2ccccc2F)c1	1	-14	5	12	2	0.9
c1ccc(CCNc2ncnc3c2cnn3-c2ccccc2)cc1	nt	13	nt	-12	nt	nt
COc1ccc(-c2noc(CSc3nnc(Cc4ccccc4)n3-c3ccc(Cl)cc3)n2)cc1	0.2	2	87*	-2	80*	0.1
COc1ccc(S(=O)(=O)N2CCC(C(=O)N3CCCCC3)CC2)cc1Cl	0.8	-4	92*	4	20	0.1
Cc1cc2c(c(=O)n1Cc1ccco1)C(c1cccnc1)C(C#N)=C(N)O2 (stereo not drawn)	0.3	16	14	-18	66*	0.9
O=C(O)c1ccc(NS(=O)(=O)/C=C/c2ccccc2)cc1	0.9	-2	6	3	5	0.9
CCCNC(=O)C1CCN(S(=O)(=O)c2ccc(Br)cc2)CC1	nt	7	nt	-8	nt	nt
c1ccc(Cc2nc3ccccc3n2Cc2ccccc2)cc1	0.1	-14	36	12	92*	0.6
CCOc1ccccc1OCCn1nnc2ccccc21	1.8	-6	83*	10	-76	0.2
COC(=O)c1ccc(Sc2ccc(C)cc2)c(N)c1	0.7	0	35	-2	31	0.6
CC(Cc1cccs1)NC(=O)Nc1ccc(Cl)c(Cl)c1 (stereo not drawn)	0.3	-90	73*	90*	69*	0.3
Cc1ccc(NC(=O)CN(C)S(=O)(=O)c2cccs2)cc1C	0.8	-11	79*	9	17	0.2
COc1ccc(CN/C(C)=C(/C#N)C(N)=O)cc1OC	0.9	-2	12	2	6	0.9
CC(C)C(=O)NC(C)C(c1cccs1)N1CCOCC1 (stereo not drawn)	0.8	nt	4	nt	19	1
Cc1ccc(S(=O)(=O)N/N=C\c2ccc(C)o2)cc1	0.8	2	6	1	20	0.9
COc1ccc(N2CCN(C(CNC(=O)c3ccc4c(c3)OCO4)c3cccnc3)CC2)cc1 (stereo not drawn)	0.7	-7	17	7	28	0.8
CCn1c(COc2ccccc2C)nnc1SCC(=O)N1CCN(c2ccccc2)CC1	1	0	-1	0	-1	1
O=C(CSCc1ccccc1)Nc1ccc2c(c1)OCO2	nt	-19	nt	18	nt	nt
SMILES	CYP2C9 activ	sEH act	CYP2C19 inhib	sEH inh	CYP2C9 inh	CYP2C19 activ
O=C(Nc1nnc(C2CCCO2)s1)c1ccc(Br)cc1 (stereo not drawn)	0.9	-6	-8	6	6	1.1
COc1cccc(C2CC(c3cccc(Br)c3)n3nc(N)nc3N2)c1 (stereo not drawn)	0.9	nt	11	nt	14	0.9
O=C(Sc1nnc(-c2ccccc2)o1)N1c2ccccc2Sc2ccccc21	nt	0	nt	3	nt	nt
O=C(NNc1nc2ccccc2s1)C1CC1	1.1	1	2	2	-6	1
c1ccc(COc2ccc(CN3CCN(c4ccccn4)CC3)cc2)cc1	0.4	0	38	2	59*	0.6
Cc1ccc(NC2OC(CO)C(O)C(O)C2O)cc1 (stereo not drawn)	0.9	14	26	-13	12	0.7
O=C(NCn1ccc(=O)[nH]c1=S)c1ccccc1	1	-7	5	7	-1	1
Cc1nnc(SCC(=O)Nc2sccc2C(N)=O)n1Cc1ccccc1	2.3*	nt	76*	nt	-128	0.2
O=C1CSc2ccc(C(=O)NCCC3=CCCCC3)cc2N1	1.1	-83	-2	82*	-5	1
CCn1ncc(/C=N/NS(=O)(=O)c2ccc(Cl)cc2)c1C	0.1	-5	67*	7	88*	0.3
COC1CCCCC1Nc1cccc(SC)c1 (stereo not drawn)	0.9	0	29	-1	9	0.7
CCOC(NC(=O)c1ccccc1)C(NC(=O)c1ccccc1)OCC (stereo not drawn)	0.8	-3	53*	4	16	0.5
N#CCCNC(=O)CCN1CCOCC1	1.1	-15	-21	15	-12	1.2
CC1Cc2ccccc2N1C(=O)CSc1nnc2sc3ccccc3n12 (stereo not drawn)	0.3	-1	100*	2	67*	0
CCn1c(SCc2nc3cc(OC)c(OC)cc3c(=O)[nH]2)nnc1-c1ccncc1	1	5	6	-4	0	0.9
Cc1ccc(CSCC(=O)Nc2ccc3c(c2)OCO3)cc1	0.7	-17	59*	14	32	0.4
O=C(CSc1nnc(-c2cnccn2)n1Cc1ccco1)Nc1ccc(Br)cc1	0.4	-23	-3	25	59*	1
CC1(C)CC(=O)C2=C(C1)OC(/N=C/N1CCOCC1)=C(C#N)C2c1ccccc1 (stereo not drawn)	0.3	-3	31	1	65*	0.7
CCCC(=O)Nc1ccc(C(=O)O)cc1NC(=O)CCC	1	6	-16	-11	-2	1.2
O=C(N/N=C/c1ccccc1Cl)c1cccc(F)c1	0.7	-26	44	26	29	0.6
CC(=O)NS(=O)(=O)c1ccc(NS(=O)(=O)c2ccc(F)cc2)cc1	0.4	0	3	-1	59*	1
O=C(O)c1cccc(Cn2cc(Br)cn2)c1	1.1	20	-5	-19	-8	1
O=C(CN(Cc1cccs1)C(=O)CNC(=O)c1ccco1)NC1CCCCC1	0.5	14	9	-12	50*	0.9
